# Measured values reported in the supplement of paper PMC12282887.
# ± gives the standard deviation of the averaged measurements.
# Tests used:
# Experiment in all cases: promoter activity interaction Z-score (Lux/OD deviation from empty-vector control); higher = stronger promoter induction by the compound
# [1] = test system: E. coli BW25113 acrABp lux reporter
# Procedure, shortened: (§1)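 E. coli BW25113 (wild type or marA, soxS or rob deletion) carrying low-copy luxCDABE promoter reporters grew in 40 µl LB Lennox in 384-well plates at 37°C. Each compound was tested at four 1:2 dilutions in biological duplicates. OD600 and luminescence were read every 30 min for 12 h. Areas were taken over 0–8 h (wild type) or 1–9 h (mutants), and wells below 10% of median growth area were removed. The score is the Z-transformed residual of growth-normalised luminescence fitted against the empty-vector control.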
# [2] = test system: E. coli BW25113 micFp lux reporter
# Procedure, shortened: as §1
# [3] = test system: E. coli BW25113 ompFp lux reporter
# Procedure, shortened: as §1
# [4] = test system: E. coli BW25113 robp lux reporter
# Procedure, shortened: as §1
# [5] = test system: E. coli BW25113 soxSp lux reporter
# Procedure, shortened: as §1
# [6] = test system: E. coli BW25113 tolCp lux reporter
# Procedure, shortened: as §1
# [7] = 0.064 µg/ml, genetic background: wild type
# [8] = 0.064 µg/ml, genetic background: ΔmarA
# [9] = 0.064 µg/ml, genetic background: Δrob
# [10] = 0.064 µg/ml, genetic background: ΔsoxS
# [11] = 0.13 µg/ml, genetic background: wild type
# [12] = 0.13 µg/ml, genetic background: ΔmarA
# [13] = 0.13 µg/ml, genetic background: Δrob
# [14] = 0.13 µg/ml, genetic background: ΔsoxS
# [15] = 0.26 µg/ml, genetic background: wild type
# [16] = 0.26 µg/ml, genetic background: ΔmarA
# [17] = 0.26 µg/ml, genetic background: Δrob
# [18] = 0.26 µg/ml, genetic background: ΔsoxS
# [19] = 0.51 µg/ml, genetic background: wild type
smiles,measurement,setting,value
C[C@H]1c2cccc(O)c2C(=O)C2=C(O)[C@]3(O)C(=O)C(C(N)=O)=C(O)[C@@H](N(C)C)[C@@H]3[C@@H](O)[C@@H]21 [Doxycycline],promoter activity interaction Z-score,[1]; [7],0.468 ± 0.23
same,promoter activity interaction Z-score,[1]; [8],-0.101 ± 0.52
same,promoter activity interaction Z-score,[1]; [9],0.667 ± 0.18
same,promoter activity interaction Z-score,[1]; [10],0.902 ± 0.18
same,promoter activity interaction Z-score,[1]; [11],1.36 ± 0.11
same,promoter activity interaction Z-score,[1]; [12],0.0555 ± 0.26
same,promoter activity interaction Z-score,[1]; [13],2.17 ± 0.61
same,promoter activity interaction Z-score,[1]; [14],2.67 ± 1.3
same,promoter activity interaction Z-score,[1]; [15],3.4 ± 0.4
same,promoter activity interaction Z-score,[1]; [16],-0.561 ± 0.26
same,promoter activity interaction Z-score,[1]; [17],3.18 ± 0.3
same,promoter activity interaction Z-score,[1]; [18],3.94 ± 0.66
same,promoter activity interaction Z-score,[2]; [7],1.47 ± 0.83
same,promoter activity interaction Z-score,[2]; [8],0.45 ± 0.069
same,promoter activity interaction Z-score,[2]; [9],-0.0978 ± 0.028
same,promoter activity interaction Z-score,[2]; [10],0.831 ± 0.11
same,promoter activity interaction Z-score,[2]; [11],2.59 ± 0.24
same,promoter activity interaction Z-score,[2]; [12],0.672 ± 0.35
same,promoter activity interaction Z-score,[2]; [13],0.226 ± 0.065
same,promoter activity interaction Z-score,[2]; [14],2.53 ± 0.24
same,promoter activity interaction Z-score,[2]; [15],1.58 ± 0.61
same,promoter activity interaction Z-score,[2]; [16],1.02 ± 0.22
same,promoter activity interaction Z-score,[2]; [17],-0.177 ± 0.23
same,promoter activity interaction Z-score,[2]; [18],2.84 ± 1.2
same,promoter activity interaction Z-score,[2]; [19],-0.656 ± 0.6
same,promoter activity interaction Z-score,[3]; [7],2.17 ± 0.36
same,promoter activity interaction Z-score,[3]; [8],2.03 ± 0.54
same,promoter activity interaction Z-score,[3]; [9],2.36 ± 0.68
same,promoter activity interaction Z-score,[3]; [10],2.91 ± 0.58
same,promoter activity interaction Z-score,[3]; [11],2.54 ± 0.84
same,promoter activity interaction Z-score,[3]; [12],1.92 ± 0.47
same,promoter activity interaction Z-score,[3]; [13],2.05 ± 0.15
same,promoter activity interaction Z-score,[3]; [14],3.33 ± 0.7
same,promoter activity interaction Z-score,[3]; [15],0.914 ± 0.97
same,promoter activity interaction Z-score,[3]; [16],-0.13 ± 1.5
same,promoter activity interaction Z-score,[3]; [17],-1.55 ± 0.46
same,promoter activity interaction Z-score,[3]; [18],2.96 ± 1.1
same,promoter activity interaction Z-score,[4]; [7],0.541 ± 0.37
same,promoter activity interaction Z-score,[4]; [8],0.726 ± 0.57
same,promoter activity interaction Z-score,[4]; [9],0.325 ± 0.7
same,promoter activity interaction Z-score,[4]; [10],1.37 ± 0.15
same,promoter activity interaction Z-score,[4]; [11],-0.332 ± 0.71
same,promoter activity interaction Z-score,[4]; [12],-0.921 ± 0.38
same,promoter activity interaction Z-score,[4]; [13],-0.263 ± 1.5
same,promoter activity interaction Z-score,[4]; [14],0.43 ± 1.4
same,promoter activity interaction Z-score,[4]; [15],-1.3 ± 0.03
same,promoter activity interaction Z-score,[4]; [16],-1.65 ± 0.046
same,promoter activity interaction Z-score,[4]; [17],-2.35 ± 0.43
same,promoter activity interaction Z-score,[4]; [18],-1.67 ± 0.45
same,promoter activity interaction Z-score,[4]; [19],-0.891 ± 0.46
same,promoter activity interaction Z-score,[5]; [7],0.306 ± 0.015
same,promoter activity interaction Z-score,[5]; [8],0.57 ± 0.091
same,promoter activity interaction Z-score,[5]; [9],0.328 ± 0.17
same,promoter activity interaction Z-score,[5]; [10],0.664 ± 0.32
same,promoter activity interaction Z-score,[5]; [11],0.688 ± 0.29
same,promoter activity interaction Z-score,[5]; [12],0.899 ± 0.1
same,promoter activity interaction Z-score,[5]; [13],0.658 ± 0.49
same,promoter activity interaction Z-score,[5]; [14],1.87 ± 0.49
same,promoter activity interaction Z-score,[5]; [15],1.52 ± 0.49
same,promoter activity interaction Z-score,[5]; [16],2.111 ± 0.021
same,promoter activity interaction Z-score,[5]; [17],0.693 ± 0.49
same,promoter activity interaction Z-score,[5]; [18],2.44 ± 1
same,promoter activity interaction Z-score,[5]; [19],1.1 ± 0.16
same,promoter activity interaction Z-score,[6]; [7],0.271 ± 0.51
same,promoter activity interaction Z-score,[6]; [8],1.62 ± 0.076
same,promoter activity interaction Z-score,[6]; [9],-0.121 ± 0.96
same,promoter activity interaction Z-score,[6]; [10],0.793 ± 0.57
same,promoter activity interaction Z-score,[6]; [11],0.44 ± 0.19
same,promoter activity interaction Z-score,[6]; [12],0.772 ± 1.2
same,promoter activity interaction Z-score,[6]; [13],0.309 ± 0.4
same,promoter activity interaction Z-score,[6]; [14],2.09 ± 0.67
same,promoter activity interaction Z-score,[6]; [15],0.167 ± 0.028
same,promoter activity interaction Z-score,[6]; [16],0.714 ± 0.019
same,promoter activity interaction Z-score,[6]; [17],2.36 ± 3.6
same,promoter activity interaction Z-score,[6]; [18],2.12 ± 1
same,promoter activity interaction Z-score,[6]; [19],0.561 ± 1.1
